# From the supplement of paper PMC4466140
# Assays:
# Assay in all cases: SPOT peptide array binding signal intensity (averaged, normalized) (arbitrary units (background-subtracted, floor 0; scale differs between SH3 domains)); higher = stronger binding of the SH3 domain to the peptide
# AgAbp1 = biological target: AgAbp1
# Procedure, shortened: (§1)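 Cellulose membranes carried synthetic 15-mer peptides with cysteines swapped for serines. These were incubated overnight at 4°C with 10 μg/ml of GST-fused SH3 domains from four yeast species in TBS-based blocking buffer. Binding signal, detected with anti-GST antibody and quantified in Genespotter, is the normalized, background-subtracted spot intensity averaged over replicates, in arbitrary units specific to each domain.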
# AgBbc1 = biological target: AgBbc1
# Procedure, shortened: as §1
# AgBem1-D1 = biological target: AgBem1-D1
# Procedure, shortened: as §1
# AgBzz1-D1 = biological target: AgBzz1-D1
# Procedure, shortened: as §1
# AgBzz1-D2 = biological target: AgBzz1-D2
# Procedure, shortened: as §1
# AgCyk3 = biological target: AgCyk3
# Procedure, shortened: as §1
# AgFus1 = biological target: AgFus1
# Procedure, shortened: as §1
# AgHof1 = biological target: AgHof1
# Procedure, shortened: as §1
# AgHse1 = biological target: AgHse1
# Procedure, shortened: as §1
# AgLsb1 = biological target: AgLsb1
# Procedure, shortened: as §1
# AgLsb4 = biological target: AgLsb4
# Procedure, shortened: as §1
# AgMyo5 = biological target: AgMyo5
# Procedure, shortened: as §1
# AgNbp2 = biological target: AgNbp2
# Procedure, shortened: as §1
# AgRvs167 = biological target: AgRvs167
# Procedure, shortened: as §1
# AgSho1 = biological target: AgSho1
# Procedure, shortened: as §1
# AgSla1-D1-D2 = biological target: AgSla1-D1-D2
# Procedure, shortened: as §1
# AgSla1-D3 = biological target: AgSla1-D3
# Procedure, shortened: as §1
# CaAbp1-D1 = biological target: CaAbp1-D1
# Procedure, shortened: as §1
# CaAbp1-D2 = biological target: CaAbp1-D2
# Procedure, shortened: as §1
# CaBbc1 = biological target: CaBbc1
# Procedure, shortened: as §1
# CaBem1-D1 = biological target: CaBem1-D1
# Procedure, shortened: as §1
# CaBzz1-D1 = biological target: CaBzz1-D1
# Procedure, shortened: as §1
# CaBzz1-D2 = biological target: CaBzz1-D2
# Procedure, shortened: as §1
# CaCyk3 = biological target: CaCyk3
# Procedure, shortened: as §1
# CaFus1 = biological target: CaFus1
# Procedure, shortened: as §1
# CaHof1 = biological target: CaHof1
# Procedure, shortened: as §1
# CaHse1 = biological target: CaHse1
# Procedure, shortened: as §1
# CaLsb1 = biological target: CaLsb1
# Procedure, shortened: as §1
# CaLsb4 = biological target: CaLsb4
# Procedure, shortened: as §1
# CaMyo5 = biological target: CaMyo5
# Procedure, shortened: as §1
# CaNbp2 = biological target: CaNbp2
# Procedure, shortened: as §1
# CaRvs167 = biological target: CaRvs167
# Procedure, shortened: as §1
# CaRvs167-3 = biological target: CaRvs167-3
# Procedure, shortened: as §1
# CaSho1 = biological target: CaSho1
# Procedure, shortened: as §1
# CaSla1-D1-D2 = biological target: CaSla1-D1-D2
# Procedure, shortened: as §1
# CaSla1-D3 = biological target: CaSla1-D3
# Procedure, shortened: as §1
# ScAbp1 = biological target: ScAbp1
# Procedure, shortened: as §1
# ScBbc1 = biological target: ScBbc1
# Procedure, shortened: as §1
# ScBem1-D1 = biological target: ScBem1-D1
# Procedure, shortened: as §1
# ScBzz1-D1 = biological target: ScBzz1-D1
# Procedure, shortened: as §1
# ScBzz1-D2 = biological target: ScBzz1-D2
# Procedure, shortened: as §1
# ScCyk3 = biological target: ScCyk3
# Procedure, shortened: as §1
# ScFus1 = biological target: ScFus1
# Procedure, shortened: as §1
# ScHof1 = biological target: ScHof1
# Procedure, shortened: as §1
# ScHse1 = biological target: ScHse1
# Procedure, shortened: as §1
# ScLsb1 = biological target: ScLsb1
# Procedure, shortened: as §1
# ScLsb2 = biological target: ScLsb2
# Procedure, shortened: as §1
# ScLsb3 = biological target: ScLsb3
# Procedure, shortened: as §1
# ScLsb4 = biological target: ScLsb4
# Procedure, shortened: as §1
# ScMyo3 = biological target: ScMyo3
# Procedure, shortened: as §1
# ScMyo5 = biological target: ScMyo5
# Procedure, shortened: as §1
# ScNbp2 = biological target: ScNbp2
# Procedure, shortened: as §1
# ScPex13 = biological target: ScPex13
# Procedure, shortened: as §1
# ScRvs167 = biological target: ScRvs167
# Procedure, shortened: as §1
# ScSho1 = biological target: ScSho1
# Procedure, shortened: as §1
# ScSla1-D1-D2 = biological target: ScSla1-D1-D2
# Procedure, shortened: as §1
# ScSla1-D3 = biological target: ScSla1-D3
# Procedure, shortened: as §1
# SpAbp1-D1 = biological target: SpAbp1-D1
# Procedure, shortened: as §1
# SpBbc1 = biological target: SpBbc1
# Procedure, shortened: as §1
# SpBzz1-D1 = biological target: SpBzz1-D1
# Procedure, shortened: as §1
# SpBzz1-D2 = biological target: SpBzz1-D2
# Procedure, shortened: as §1
# SpCyk3 = biological target: SpCyk3
# Procedure, shortened: as §1
# SpHof1 = biological target: SpHof1
# Procedure, shortened: as §1
# SpHof1-2 = biological target: SpHof1-2
# Procedure, shortened: as §1
# SpHof1-3 = biological target: SpHof1-3
# Procedure, shortened: as §1
# SpHse1 = biological target: SpHse1
# Procedure, shortened: as §1
# SpLsb1 = biological target: SpLsb1
# Procedure, shortened: as §1
# SpLsb4 = biological target: SpLsb4
# Procedure, shortened: as §1
# SpMyo1 = biological target: SpMyo1
# Procedure, shortened: as §1
# SpNbp2 = biological target: SpNbp2
# Procedure, shortened: as §1
# SpPex13 = biological target: SpPex13
# Procedure, shortened: as §1
# SpRvs167 = biological target: SpRvs167
# Procedure, shortened: as §1
# SpSla1-D1-D2 = biological target: SpSla1-D1-D2
# Procedure, shortened: as §1
# SpSla1-D3 = biological target: SpSla1-D3
# Procedure, shortened: as §1
binder,measurement,setting,value
TKHKAPPPPPPTAET,SPOT peptide array binding signal intensity,AgAbp1,1
same,SPOT peptide array binding signal intensity,AgBbc1,≤ 0
same,SPOT peptide array binding signal intensity,AgBem1-D1,≤ 0
same,SPOT peptide array binding signal intensity,AgBzz1-D1,2000
same,SPOT peptide array binding signal intensity,AgBzz1-D2,338
same,SPOT peptide array binding signal intensity,AgCyk3,≤ 0
same,SPOT peptide array binding signal intensity,AgFus1,≤ 0
same,SPOT peptide array binding signal intensity,AgHof1,≤ 0
same,SPOT peptide array binding signal intensity,AgHse1,4
same,SPOT peptide array binding signal intensity,AgLsb1,≤ 0
same,SPOT peptide array binding signal intensity,AgLsb4,≤ 0
same,SPOT peptide array binding signal intensity,AgMyo5,21.8
same,SPOT peptide array binding signal intensity,AgNbp2,39.5
same,SPOT peptide array binding signal intensity,AgRvs167,4
same,SPOT peptide array binding signal intensity,AgSho1,≤ 0
same,SPOT peptide array binding signal intensity,AgSla1-D1-D2,3
same,SPOT peptide array binding signal intensity,AgSla1-D3,774
same,SPOT peptide array binding signal intensity,CaAbp1-D1,12
same,SPOT peptide array binding signal intensity,CaAbp1-D2,≤ 0
same,SPOT peptide array binding signal intensity,CaBbc1,≤ 0
same,SPOT peptide array binding signal intensity,CaBem1-D1,42.5
same,SPOT peptide array binding signal intensity,CaBzz1-D1,4620
same,SPOT peptide array binding signal intensity,CaBzz1-D2,3490
same,SPOT peptide array binding signal intensity,CaCyk3,1
same,SPOT peptide array binding signal intensity,CaFus1,4.5
same,SPOT peptide array binding signal intensity,CaHof1,1
same,SPOT peptide array binding signal intensity,CaHse1,5.5
same,SPOT peptide array binding signal intensity,CaLsb1,≤ 0
same,SPOT peptide array binding signal intensity,CaLsb4,≤ 0
same,SPOT peptide array binding signal intensity,CaMyo5,0.25
RKNRAPPQRPRFNRD,SPOT peptide array binding signal intensity,AgAbp1,958
same,SPOT peptide array binding signal intensity,AgBbc1,476
same,SPOT peptide array binding signal intensity,AgBem1-D1,438
same,SPOT peptide array binding signal intensity,AgBzz1-D1,256
same,SPOT peptide array binding signal intensity,AgBzz1-D2,154
same,SPOT peptide array binding signal intensity,AgCyk3,16
same,SPOT peptide array binding signal intensity,AgFus1,501
same,SPOT peptide array binding signal intensity,AgHof1,142
same,SPOT peptide array binding signal intensity,AgHse1,631
same,SPOT peptide array binding signal intensity,AgLsb1,230
same,SPOT peptide array binding signal intensity,AgLsb4,131
same,SPOT peptide array binding signal intensity,AgMyo5,6.5
same,SPOT peptide array binding signal intensity,AgNbp2,3290
same,SPOT peptide array binding signal intensity,AgRvs167,7
same,SPOT peptide array binding signal intensity,AgSho1,37
same,SPOT peptide array binding signal intensity,AgSla1-D1-D2,474
same,SPOT peptide array binding signal intensity,AgSla1-D3,52
same,SPOT peptide array binding signal intensity,CaAbp1-D1,924
same,SPOT peptide array binding signal intensity,CaAbp1-D2,998
same,SPOT peptide array binding signal intensity,CaBbc1,1240
same,SPOT peptide array binding signal intensity,CaBem1-D1,65.5
same,SPOT peptide array binding signal intensity,CaBzz1-D1,1760
same,SPOT peptide array binding signal intensity,CaBzz1-D2,1020
same,SPOT peptide array binding signal intensity,CaCyk3,342
same,SPOT peptide array binding signal intensity,CaFus1,758
same,SPOT peptide array binding signal intensity,CaHof1,0.75
same,SPOT peptide array binding signal intensity,CaHse1,149
same,SPOT peptide array binding signal intensity,CaLsb1,5.5
same,SPOT peptide array binding signal intensity,CaLsb4,698
same,SPOT peptide array binding signal intensity,CaMyo5,10.2
same,SPOT peptide array binding signal intensity,CaNbp2,1750
same,SPOT peptide array binding signal intensity,CaRvs167,31.5
same,SPOT peptide array binding signal intensity,CaRvs167-3,53
same,SPOT peptide array binding signal intensity,CaSho1,423
same,SPOT peptide array binding signal intensity,CaSla1-D1-D2,1480
same,SPOT peptide array binding signal intensity,CaSla1-D3,15
same,SPOT peptide array binding signal intensity,ScAbp1,153
same,SPOT peptide array binding signal intensity,ScBbc1,338
same,SPOT peptide array binding signal intensity,ScBem1-D1,26
same,SPOT peptide array binding signal intensity,ScBzz1-D1,162
same,SPOT peptide array binding signal intensity,ScBzz1-D2,16.5
same,SPOT peptide array binding signal intensity,ScCyk3,138
same,SPOT peptide array binding signal intensity,ScFus1,293
same,SPOT peptide array binding signal intensity,ScHof1,1.5
same,SPOT peptide array binding signal intensity,ScHse1,1230
same,SPOT peptide array binding signal intensity,ScLsb1,248
same,SPOT peptide array binding signal intensity,ScLsb2,119
same,SPOT peptide array binding signal intensity,ScLsb3,1430
same,SPOT peptide array binding signal intensity,ScLsb4,53
same,SPOT peptide array binding signal intensity,ScMyo3,22
same,SPOT peptide array binding signal intensity,ScMyo5,14.5
same,SPOT peptide array binding signal intensity,ScNbp2,4260
same,SPOT peptide array binding signal intensity,ScPex13,88.8
same,SPOT peptide array binding signal intensity,ScRvs167,238
same,SPOT peptide array binding signal intensity,ScSho1,845
same,SPOT peptide array binding signal intensity,ScSla1-D1-D2,1900
same,SPOT peptide array binding signal intensity,ScSla1-D3,49
same,SPOT peptide array binding signal intensity,SpAbp1-D1,917
same,SPOT peptide array binding signal intensity,SpBbc1,54
same,SPOT peptide array binding signal intensity,SpBzz1-D1,853
same,SPOT peptide array binding signal intensity,SpBzz1-D2,9.75
same,SPOT peptide array binding signal intensity,SpCyk3,10
same,SPOT peptide array binding signal intensity,SpHof1,285
same,SPOT peptide array binding signal intensity,SpHof1-2,16.2
same,SPOT peptide array binding signal intensity,SpHof1-3,360
same,SPOT peptide array binding signal intensity,SpHse1,367
same,SPOT peptide array binding signal intensity,SpLsb1,154
same,SPOT peptide array binding signal intensity,SpLsb4,793
same,SPOT peptide array binding signal intensity,SpMyo1,15.5
same,SPOT peptide array binding signal intensity,SpNbp2,726
same,SPOT peptide array binding signal intensity,SpPex13,30
same,SPOT peptide array binding signal intensity,SpRvs167,98.7
same,SPOT peptide array binding signal intensity,SpSla1-D1-D2,61
same,SPOT peptide array binding signal intensity,SpSla1-D3,7.5
